According to PubChem BioAssay (NCI):
About 83,000 compounds went through this panel and 20% of them were active in at least one assay; those are over-represented in the sample as a whole.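 Values shown are percent growth following 48 h exposure of cells in 96-well plates to a single concentration of compound; below 10 was considered active.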 Activity calls are given as the source filed them.

Assays:
Test in all cases: NCI-60 one-dose screen, 48 h (100 = growth as untreated, 0 = no growth, -100 = all killed)
[1] = test system: NCI-H23 lung; conditions: 10 µM unless noted
[2] = test system: NCI-H226 lung; conditions: 10 µM unless noted
[3] = test system: NCI-H322M lung; conditions: 10 µM unless noted
[4] = test system: HOP-62 NSCLC; conditions: 10 µM unless noted
[5] = test system: NCI-H460 lung; conditions: 10 µM unless noted
[6] = test system: MDA-MB-231 breast; conditions: 10 µM unless noted
[7] = test system: SF-268 CNS; conditions: 10 µM unless noted
[8] = test system: SF-539 CNS; conditions: 10 µM unless noted
[9] = test system: HCT-15 colon; conditions: 10 µM
[10] = test system: U251 CNS; conditions: 10 µM unless noted
[11] = test system: PC-3 prostate; conditions: 10 µM unless noted
[12] = test system: SK-MEL-28 melanoma; conditions: 10 µM unless noted
[13] = test system: SN12C renal; conditions: 10 µM unless noted
[14] = test system: HS 578T breast; conditions: 10 µM unless noted
[15] = test system: NCI/ADR-RES ovarian; conditions: 10 µM unless noted
[16] = test system: SW-620 colon; conditions: 10 µM unless noted
[17] = test system: MCF7 breast; conditions: 10 µM unless noted
[18] = test system: HCT-116 colon; conditions: 10 µM unless noted
[19] = test system: KM12 colon; conditions: 10 µM unless noted
[20] = test system: 786-0 renal; conditions: 10 µM unless noted

Measured: growth

CC(=O)C1CCC2C3CC=C4CC(OC(=O)Cc5ccc(N(CCCl)CCCl)cc5)CCC4(C)C3CCC12C (configuration not stated)
inactive: [1] 96.6% | [2] 94.6% | [3] 119% | [4] 112% | [5] 101% | [6] 112% | [7] 93.7% | [8] 79.5% | [9] 99.5% | [10] 106% | [11] 86.2% | [12] 107% | [13] 96.6% | [14] 126% | [15] 96.2% | [16] 101% | [17] 106% | [18] 93.7% | [19] 106%

COC1=CC(=O)OC(CCc2ccc3c(c2)OCO3)C1 (configuration not stated)
inactive: [1] 121% | [2] 105% | [3] 132% | [4] 106% | [5] 103% | [20] 112% | [6] 114% | [7] 101% | [8] 103% | [9] 103% | [10] 89% | [11] 106% | [12] 117% | [13] 107% | [14] 109% | [15] 120% | [16] 102% | [17] 86.9% | [18] 106% | [19] 109%

CC1(C)CC2(CC(C)(C)c3cc(O)c(O)cc32)c2cc(O)c(O)cc21
inactive: [1] 108% | [2] 85.7% | [3] 102% | [4] 95.9% | [5] 97.7% | [20] 94% | [6] 91.5% | [7] 88.6% | [8] 98.4% | [9] 89.5% | [10] 92.3% | [11] 90.9% | [12] 97% | [13] 94.2% | [14] 89.2% | [15] 103% | [16] 95.7% | [17] 94.5% | [18] 85.4% | [19] 94.4%

CC1(C)N=C(N)N=C(N)N1c1ccc(CCCCc2ccc(S(=O)(=O)F)cc2)c(Cl)c1
active: [4] 5.05% | [10] 9.69% | [11] 7.48% | [17] -0.0775%
inactive: [1] 29.8% | [2] 31.8% | [3] 43.1% | [5] 10.7% | [20] 22.1% | [6] 34.3% | [7] 25.6% | [8] 22.9% | [9] 29.5% | [12] 48.4% | [15] 103% | [16] 17.2% | [18] 12.8% | [19] 22.4%
